# According to PubChem BioAssay AID588493 (Sanford-Burnham Center for Chemical Genomics, 2011):
# About 2,100 (0.58%) of roughly 360,000 compounds were called active.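 The calls were made as follows: active = inhibition at 20 µM, scaled to each plate's controls, above about 33% (limit read from the data); inactive = the rest.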 Shown is part of a subset that was picked to be rich in actives.
# Molecular target: 26S proteasome non-ATPase regulatory subunit 14 (Homo sapiens) (UniProt O00487)
# Assay: Rpn11 (PSMD14) deubiquitinase inhibitors, primary screen, biochemical, fluorescence polarization, uHTS (AID 588493)
# Details: human 26S proteasome, Ub4-pepOG fluorescence polarization; at 20 µM; active compounds read high; 20S core pre-blocked with epoxomicin
# 26S proteasome non-ATPase regulatory subunit 14 (Homo sapiens), sequence (O00487 whole entry, looked up): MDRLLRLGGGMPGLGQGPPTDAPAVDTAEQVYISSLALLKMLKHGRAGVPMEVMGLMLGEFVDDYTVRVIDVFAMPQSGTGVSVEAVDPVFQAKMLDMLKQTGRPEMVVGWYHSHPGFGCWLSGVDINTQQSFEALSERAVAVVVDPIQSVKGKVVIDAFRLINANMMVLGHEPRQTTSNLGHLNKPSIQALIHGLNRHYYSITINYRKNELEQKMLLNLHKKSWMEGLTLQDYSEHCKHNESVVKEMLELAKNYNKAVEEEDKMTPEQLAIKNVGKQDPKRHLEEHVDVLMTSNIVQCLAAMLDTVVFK
row,SMILES,inhibition
1,CC(C)CC1C(=O)N(Cc2cn(CC3CCCCC3)nn2)CCS(=O)(=O)N1Cc1ccc(-c2ccc(Cl)cc2)cc1 (stereo not drawn),-2.7% (inactive)
2,CCOC(=O)C(=O)Nc1nc(-c2ccccc2)c(CC)s1,3.6% (inactive)
3,Cc1cc(C)c2c(=O)[nH]c(SCC(=O)Nc3ccc(Br)cc3)nc2n1,2.1% (inactive)
4,CCOC(=O)c1cc(NC(=O)SCC(=O)O)c(C)nc1C,1% (inactive)
5,CC1CCN(c2ccc3c(c2)S(=O)(=O)c2cc(C(=O)O)ccc2C3=O)CC1,57.1% (active)
6,Cc1cc(OCC(=O)Nc2nccs2)c2c(C)c(C)c(=O)oc2c1,61.1% (active)
7,COc1ccc(C2c3[nH]c4ccccc4c3C[C@H]3C(=O)N(CC(C)C)CC(=O)N23)c(OC)c1 (stereo partly drawn),-8.2% (inactive)
8,CCS(=O)(=O)c1ccc(-c2cccc(NC(=O)c3ccc(Br)o3)c2)nn1,-4.8% (inactive)
9,Cc1ccc2c(c1)N(CC(=O)N1CCOCC1)C(=O)CO2,-3.1% (inactive)
10,CC(=O)c1sc(N/N=C/c2ccc(C(C)C)cc2)nc1C,42.3% (active)
11,CCOC(=O)c1ccc2c(c1)nc(SCC(=O)NC(C)C)n2CC,-1.6% (inactive)
12,Cc1nc2ccccc2n1C(=O)N1CCOCC1,58.5% (active)
13,CCCCNC(=O)C(C)N(CCN(C)C)C(=O)CCCN1C(=O)NC(c2ccc(Cl)cc2)C(C(=O)OCc2ccccc2)=C1C (stereo not drawn),-1.7% (inactive)
14,O=C(Nc1ccc(-c2nnc(-c3ccccc3)o2)cc1)C1CCCO1 (stereo not drawn),-0.7% (inactive)
15,O=C(COC(=O)c1n[nH]c2ccccc12)Nc1ccccc1Br,0.1% (inactive)
16,COc1ccc(CCNC2=C(Cl)C(=O)N(Cc3ccccc3)C2=O)cc1OC,-4.9% (inactive)
17,CCC(=O)N1CCc2cc(S(=O)(=O)NC(C(=O)N3CCc4ccccc4C3)C(C)C)ccc21 (stereo not drawn),1.1% (inactive)
18,CCCc1cc(=O)[nH]c(SCC(=O)Nc2sc3c(c2C#N)CCCC3)n1,2% (inactive)
19,Cc1cc2nc(-c3ccco3)c(Cc3cccc(F)c3)n2c(C)c1Br,11.6% (inactive)
20,Cc1cccc(Nc2ccccc2C(=O)NCc2ccco2)c1C,0.1% (inactive)
21,COc1cc(CO)ccc1OCC(=O)Nc1cccc2ccccc12,1.6% (inactive)
22,Cc1cccc(OCc2nnc(SCn3nnc4ccccc4c3=O)o2)c1,6.8% (inactive)
23,COc1cccc(CN(C)CC(=O)Nc2sc3c(c2C#N)CCC3)c1,18% (inactive)
24,COc1ccc(CC(=O)Nc2ccc(-c3nnc(-c4ccc(C)cc4)o3)cc2)cc1,32.7% (active)
25,Cc1c(NC(=O)CSc2nnnn2-c2ccc(C(=O)O)cc2)c(=O)n(-c2ccccc2)n1C,-4.2% (inactive)
26,CCn1c(-c2cc(OC)ccc2OC)csc1=Nc1c(C)n(C)n(-c2ccccc2)c1=O,1.2% (inactive)
27,C=CCc1cc(S(=O)(=O)c2ccc(O)c(CC=C)c2)ccc1O,-1.3% (inactive)
28,COC(=O)c1ccc(OCC(=O)NC(C)(C)C)cc1,62.8% (active)
